Consider 28 molecules from PubChem BioAssay AID449762 (Southern Research Specialized Biocontainment Screening …, 2010).

The term inhibition denotes the change of the read-out against control, counted positive when it falls.

In all, about 330,000 compounds went through this assay and about 1,900 (0.58%) were called active. Inconclusive results (about 4%) are left out. A selection follows. Measured potencies and affinities stand elsewhere. A number with no mark means an inactive call. Rule as the data show it: inconclusive = inhibition above about 70% without an active follow-up result; inactive = below that.

The assay in a line: M. tuberculosis growth inhibition, HTS (AID 449762).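 Also: bacterial growth assessed after seven days of incubation.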 Particulars: M. tuberculosis H37Rv growth inhibition, 7H9 media; at 25 µM; hits give high values.
`COc1cc2[nH]c(=O)n(C3CCCCC3)c(=O)c2cc1OC`: the inhibition is -2.86%.

Take `COc1c[nH]n(-c2ccccc2)c(=O)c1=O`: the inhibition was 2%. Then `COc1ccc([C@H]2CC(=O)C=C(c3ccc4[nH]ccc4c3)C2)cc1OC`, with 55.7%; and `O=C1C=C(c2ccc3ccccc3c2)C[C@@H](c2ccc(Cl)cc2)C1`, with 19.3%. Turning to `O=C(Nc1ccc(F)c(F)c1)C1CCN(S(=O)(=O)c2cccc3nonc23)CC1`, the inhibition is -5.72%. Then `Cn1nc(C(=O)Nc2cc(Cl)ccc2N2CCCC2)c2ccccc2c1=O`, with 1.5%. Then `CC(=O)Nc1ccc(NC(=O)COc2ccc3c(c2)CCC3)cc1`, with 1.68%; and `Cc1cccnc1NC(=O)COc1ccc2c(c1)CCC2`, with 54.8%.

Take `O=C(c1ccc2snnc2c1)N1CCCCC1`: the inhibition is -3.95%. Regarding `Cc1ccc(N2CC(C(=O)Nc3nccs3)CC2=O)cc1Cl` (stereo not drawn), the inhibition is 10.9%. For the molecule `CCc1nnc(NC(=O)C2CC(=O)N(c3ccc(C)cc3)C2)s1` (stereo not drawn), the inhibition was 11.9%. Then `COC(=O)/C(C#N)=C/c1c(-c2ccccc2)nc2n1CCS2`, with -12.2%. Then `CCNc1nc(NC(C)C)nc(NS(=O)(=O)c2ccc(N)cc2)n1`, with -9.39%. Take `CC(/C=C/c1ccco1)=N\NC(=O)c1cccnc1`: the inhibition is -3.96%. Then `O=C(N/N=C/C=C/c1ccccc1)c1cccnc1`, with -0.94%. With `COCCN1CSC(=S)N(Cc2ccco2)C1`, the inhibition is 66.9%. Then `CC(C)N1CSC(=S)N(Cc2ccccc2)C1`, with 64.3%. Then `CC(C)(C)N1CSC(=S)N(Cc2ccccc2)C1`, with 65%; and `S=C1NCN(Cc2ccco2)CN1Cc1ccco1`, with 7.57%. Consider `O=C(CCN1C(=O)c2ccccc2C1=O)Nc1ccc(F)cc1`, for which the inhibition is -6.8%.

As for `CN(C)CCCN(C(=O)c1cc(-c2cccs2)nc2ccccc12)c1nc2c(F)cccc2s1`, the inhibition is 49.4%.

With `CN(C)CCCN(C(=O)c1nc2ccccc2s1)c1nc2ccc(F)cc2s1`, the inhibition is -11.9%.

With `C[C@H](CO)N1C[C@H](C)[C@@H](CN(C)C(=O)NC2CCCCC2)Oc2ccc(NC(=O)Cn3cnnn3)cc2C1=O`, the inhibition is 4.07%. Then `Cc1c(C)c(C)c(CN2CCCC2)c(C)c1C`, with 2.65%. In the case of `CNC(=O)c1ccc(NC(=O)CCc2c(C)noc2C)cc1`, the inhibition is -12.4%. For the molecule `CC[C@@]12C(=O)N(c3cccc(F)c3)C(=O)N1[C@H](c1ccc(F)cc1)[C@@H]1C(=O)N(C3CCCCC3)C(=O)[C@@H]12`, the inhibition is 0.17%. Turning to `CC(=O)Nc1ccc(N2C(C(C)=O)=NN(c3ccccc3)C2c2cccs2)cc1` (stereo not drawn), the inhibition was 1.3%. Then `CC(=O)C1=NN(c2ccccc2)C(c2cccs2)N1c1ccccc1` (stereo not drawn), with -3.16%.
